Screening data (PubChem)
Sampled rows, rich in hits. Any-hit rate of the full collection: about 7.9%.
HCMV antiviral – blocks human cytomegalovirus replication; 410,000 tested, 4.5% active; AID 1259415; HFF cells, HCMV-luciferase reporter, 72 h; active compounds read low; activity change, negative = inhibition, % at 57.5 µM; in the data active = activity change below about -60%; inconclusive = no clear call, values can overlap the other calls; inactive = above about -39%
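Luciferase read-out from HCMV-luciferase-infected HFFs (MOI 1 PFU/cell) 72 h post infection at 37C; compounds added after 16 h cell attachment; activity normalized between buffer-only basal and Salinomycin (10uM) inhibitor controls.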
Marburg entry inh – inhibitors of Marburg virus binding or cell entry. Marburg virus pseudotyped entry inhibition, cell reporter. 300,000 tested, 1.8% active. Potency, µM (highest dose often 37.8 µM), actives largely listed as inhibitors. AID 540276; calls by dose curve; tested in HEK293 cells
FMDV inh – foot and mouth disease virus antiviral activity. Potency, µM (titrated, usually from 57.9 µM), usual class: inhibitors. FMDV antiviral cell-based qHTS. 410,000 tested, 1.2% active; calls by dose curve; tested in HEK293T cells; also: read-out not given here; nearly all actives have a fitted effect of over 45% in size
Lassa entry inh – blocks Lassa virus binding to or entry into cells; Lassa virus pseudotype entry inhibition, cell reporter; AID 540256; 300,000 tested, 1.2% active; Potency, µM (titrated, usually from 37.9 µM), hits mostly inhibitors; calls by dose curve; tested in HEK293 cells; also: nearly all actives have a fitted effect of over 50% in size
HCV inh – HCV inhibition; Huh7.5.1 HCVcc-Cre infection, luciferase reporter, 44 h; Potency, µM (highest dose often 41.8 µM), hits mostly inhibitors; 340,000 tested, 3.4% active; AID 651820; active = well fitted inhibition curve with a large enough effect; inconclusive = small, poorly fitted or top-dose-only effect, or another doubt; inactive = no such curve, though single readings can be large or run the other way
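Luciferase read-out (15 sec integration) after a 15 min room-temperature substrate step quantifies HCVcc-Cre infection. Cells, 1,000 per well, had compound added 4 h post-plating, then virus at ~0.5 moi, and were cultured 44 h.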
Each line names hits and unclear results; the compound was inactive in the other large screens.

CC1CC1C(=O)OCC(=O)Nc1cccc(Br)c1 (stereo unspecified)	none
Nc1nc(CCl)nc(Nc2cccc3ccccc23)n1	HCMV antiviral -98.2, FMDV inh inconclusive, HCV inh 0.562µM (no result: Marburg entry inh, Lassa entry inh)
CCCCn1c(N)c(N(CCC(C)C)C(=O)c2cc(Cl)nc3ccccc23)c(=O)[nH]c1=O	Marburg entry inh inconclusive
Cc1cc(NC(=O)c2ccc3[nH]c(C)c(C)c3c2)ccn1	HCV inh 2.5µM
COc1ccc(C2=C(CN(C)C)C(c3ccccc3)c3ccccc3O2)cc1 (stereo unspecified)	Marburg entry inh inconclusive, Lassa entry inh 13µM
CCCOc1ccc(-c2nnc(-c3ccncc3)o2)cc1	HCV inh 11µM
COc1ccc([C@@H]2C(C#N)=C(C)NC3=C2C(=O)c2ccccc23)cc1	none (no result: HCMV antiviral, FMDV inh, Lassa entry inh, HCV inh)
O=C(CSc1nc(C(F)(F)F)cc(=O)[nH]1)Nc1ccc2c(c1)OCCO2	none
CCOc1ccc(CCNC(=O)CN2C(=O)NC3(CCCCCC3)C2=O)cc1OCC	none (no result: Marburg entry inh, Lassa entry inh)
CS(=O)(=O)c1nc(-c2ccc(Br)cc2)cc(-c2ccccc2)c1C#N	HCMV antiviral -99, Marburg entry inh inconclusive, FMDV inh inconclusive, Lassa entry inh 5.8µM, HCV inh inconclusive
COC(=O)C1=C(C)N(Cc2cccc(C(F)(F)F)c2)C(=NCc2ccccc2C(F)(F)F)NC1c1cccc(F)c1 (stereo unspecified)	HCMV antiviral -77.7 (no result: Marburg entry inh, FMDV inh, Lassa entry inh, HCV inh)
COCCCN1C(=O)C(CC(=O)NC(c2ccccc2)c2ccccc2)CC(C(=O)N2CCCCCC2)=C1C (stereo unspecified)	none (no result: Marburg entry inh, Lassa entry inh, HCV inh)
O=C(Nc1ccccc1Cl)N[C@H]1CC[C@@]23CCCN2C(=O)CCC[C@H]3C1Cc1ccccc1 (stereo partly specified)	none (no result: Marburg entry inh, FMDV inh, Lassa entry inh, HCV inh)
Clc1ccccc1-c1cncnc1NCCN1CCOCC1	none (no result: HCMV antiviral, Marburg entry inh, Lassa entry inh, HCV inh)
CC(=O)Nc1ccc(S(=O)(=O)N2CCN(c3cc4c(cc3[N+](=O)[O-])n(C)c(=O)n4C)CC2)cc1	FMDV inh inconclusive (no result: HCV inh)
CC(=O)c1ccccc1-c1ccc2c(c1)CC(CNC(=O)C[C@@H]1C[C@@H](C)NC(=S)N1)O2 (stereo partly specified)	none (no result: HCMV antiviral, Marburg entry inh, Lassa entry inh, HCV inh)
CCCNC(=O)c1nnsc1S(=O)(=O)c1ccc(Cl)cc1	HCMV antiviral -99.1, Marburg entry inh inconclusive, FMDV inh 31.6µM, Lassa entry inh 2.82µM, HCV inh 6.31µM
CN(C(=O)c1cccc(NC(=O)Cc2cccc(NC(=O)C3CCN(C(=O)CCc4ccccc4)CC3)c2)c1)C1CC1	HCV inh inconclusive (no result: Marburg entry inh, Lassa entry inh)
COc1cccc(CC(=O)NCC2Cc3cc(Cl)cc(-c4ncccn4)c3O2)c1 (stereo unspecified)	none (no result: HCMV antiviral, Marburg entry inh, Lassa entry inh, HCV inh)
O=C(Nc1ccc(N2CCN(C(=O)c3ccco3)CC2)cc1)c1ccc(Br)cc1	none (no result: Marburg entry inh, Lassa entry inh)
Cc1ccc(NC(=O)C(OC(=O)c2cc(C)oc2C)c2ccccc2)cc1 (stereo unspecified)	HCMV antiviral -60.7, Marburg entry inh inconclusive
Cc1cc(C)nc(N2CCN(S(=O)(=O)c3ccc(F)cc3)CC2)n1	none (no result: Marburg entry inh, Lassa entry inh)
C#CCN1C(=O)[C@@]2(CC(C)=CC[C@@H](C)O2)c2ccccc21	none (no result: HCMV antiviral, FMDV inh, Lassa entry inh, HCV inh)
COc1ccc(S(=O)(=O)NCCSc2nnnn2-c2ccccc2)cc1OC	none (no result: HCV inh)
CCc1nc2ccc(C(=O)N3CCN(C(=O)c4ccco4)CC3)cn2c1N(C)C(=O)COc1ccccc1	none (no result: Marburg entry inh, Lassa entry inh, HCV inh)
COc1ccccc1NC(=O)CC(C)n1nc(C)cc1C (stereo unspecified)	none (no result: Marburg entry inh, HCV inh)
Cc1cc2c(c(-c3ccc(Cl)cc3)c1)OC(CNC(=O)Cc1c(C)noc1C)C2 (stereo unspecified)	none (no result: HCMV antiviral, Marburg entry inh, Lassa entry inh, HCV inh)
CC(C)c1ccc(CNc2ccc3c(c2)ncn3C)cc1	HCV inh inconclusive (no result: Marburg entry inh, Lassa entry inh)
O=C(c1ccc2c(=O)n(-c3ccccc3)c(=S)[nH]c2c1)N1CCCCC1	HCMV antiviral -92.4, Marburg entry inh inconclusive, FMDV inh inconclusive, Lassa entry inh inconclusive, HCV inh inconclusive
O=C(N/N=C/c1cc(Br)c(Br)o1)c1cc2ccccc2o1	HCMV antiviral active, Marburg entry inh inconclusive, Lassa entry inh inconclusive
Cc1cc(N2CCN(c3ccc(F)cc3)CC2)nc(-c2ccccc2)n1	HCMV antiviral inconclusive, HCV inh 10µM
CCC(Sc1n[nH]c(=O)[nH]c1=O)C(=O)OCc1ccccc1 (stereo unspecified)	FMDV inh 1.8µM
COc1ccc(Cl)cc1NC(=O)CSc1nnc(CNC(=O)c2cccs2)o1	Lassa entry inh inconclusive
O=C(NCc1cccnc1)c1cccc(NS(=O)(=O)c2ccc(Br)cc2)c1	Marburg entry inh inconclusive, HCV inh 13µM
Fc1ccc(CCNC(=S)Nc2ccc(F)cc2)cc1	HCMV antiviral inconclusive
Cn1cnc([N+](=O)[O-])c1Sc1ncnc2nc[nH]c12	Marburg entry inh 18.3µM, FMDV inh inconclusive, Lassa entry inh inconclusive
N#C/C(=C\c1cccc2ccccc12)c1nn(-c2ccccc2)c(N)c1C#N	Marburg entry inh inconclusive, Lassa entry inh inconclusive (no result: HCMV antiviral, FMDV inh)
Nc1ccc(Oc2ccccc2-c2ccccc2)cc1	HCMV antiviral -82, Marburg entry inh 5.6µM, FMDV inh 7.9µM, Lassa entry inh 5.6µM
COc1ccc2c(c1)O[C@H](c1cccc(C(F)(F)F)c1)[C@@H](O)C2=O	none (no result: HCMV antiviral, FMDV inh, Lassa entry inh, HCV inh)
CC1(C(=O)NCc2cccs2)CCN1C(=O)Cc1cccc2ccccc12 (stereo unspecified)	none (no result: Marburg entry inh, Lassa entry inh, HCV inh)
CNCCC=C1c2ccccc2CCc2ccccc21	Marburg entry inh 7.1µM, FMDV inh inconclusive, Lassa entry inh 21µM
O=C(NC1=NCCS1)c1csc2ccccc12	Lassa entry inh inconclusive, HCV inh 7.08µM
C[C@H]1CC[C@H]2C(=O)N(Cc3ccccc3)C[C@H](O)CN2[C@H]1c1cccc(Br)c1	none (no result: HCMV antiviral, FMDV inh, HCV inh)
Cc1cccc2sc(NNC(=O)c3ccc(S(=O)(=O)N4CC(C)CC(C)C4)cc3)nc12 (stereo unspecified)	HCMV antiviral -99.4, Marburg entry inh inconclusive, FMDV inh inconclusive, Lassa entry inh inconclusive, HCV inh inconclusive
COc1ccc(-n2nc3c(c2NC(=O)CCl)CSC3)cc1	Marburg entry inh inconclusive, FMDV inh 32µM, Lassa entry inh inconclusive
Cc1c(C)n(Cc2ccccc2)c2ncnc(Cl)c12	HCMV antiviral -88.3, FMDV inh inconclusive, HCV inh inconclusive (no result: Marburg entry inh, Lassa entry inh)
Cc1nnc(SC(C)C(=O)Nc2ncc(Cl)cc2Cl)n1Cc1ccccc1 (stereo unspecified)	none
COC(=O)[C@@H](Cc1ccccc1)N(Cc1ccccc1)S(=O)(=O)N(Cc1ccccc1)[C@H](Cc1ccccc1)C(=O)OC	HCMV antiviral -96, FMDV inh inconclusive (no result: Marburg entry inh, Lassa entry inh)
COc1ccc2c3c(n(C)c2c1)[C@@H](CO)N(C(=O)NC1CCCCC1)CC31CCN(C)CC1	none (no result: Marburg entry inh, FMDV inh, Lassa entry inh, HCV inh)
COc1ccc(Cn2c(C(=O)O)c(CNCc3ccc(C)o3)c3ccc(C)cc32)cc1	Lassa entry inh inconclusive (no result: Marburg entry inh, HCV inh)
Cc1ccc(NS(=O)(=O)c2ccc(N3C(=O)CCC3=O)cc2)cc1	HCMV antiviral -84
Cc1ccc2c(c1)CN(C(=O)CC(c1ccccc1)c1ccco1)CC(C)O2 (stereo unspecified)	none (no result: HCMV antiviral, Marburg entry inh, Lassa entry inh, HCV inh)
COc1ccc(-n2c(=O)c3sc4ccccc4c3n(Cc3ccccc3)c2=O)cc1	Marburg entry inh inconclusive (no result: HCV inh)
O=C(Nc1ccc(F)cc1)c1cc(S(=O)(=O)N2CCCCC2)ccc1F	FMDV inh inconclusive, HCV inh inconclusive (no result: Marburg entry inh, Lassa entry inh)
O=C(Nc1ncccc1O)c1c(O)c2ccccc2[nH]c1=O	HCMV antiviral -77 (no result: Marburg entry inh, Lassa entry inh)
CCc1nn(-c2ccccc2)c(N)c1C#N	none
